This is an account of results in PubChem BioAssay (NCATS).

Results filed as inconclusive are left out. A call without a number means that no potency is given here. Calls of active or inactive are those of the source. Unless noted, calls come from the whole dose curve.

Chain of Tumor necrosis factor (Homo sapiens) (P01375 whole entry, looked up): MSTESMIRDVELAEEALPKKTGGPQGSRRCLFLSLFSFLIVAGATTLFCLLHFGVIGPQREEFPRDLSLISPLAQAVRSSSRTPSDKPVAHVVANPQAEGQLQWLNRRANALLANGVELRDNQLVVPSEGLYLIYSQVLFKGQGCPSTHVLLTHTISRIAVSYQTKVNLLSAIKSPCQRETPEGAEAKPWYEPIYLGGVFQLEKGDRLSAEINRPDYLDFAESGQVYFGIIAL

System in the first experiment: not listed separately
Put plainly: qHTS assay for small molecule disruptors of the mitochondrial membrane potential - 1 hr assay (AID 651754). Note: nearly all actives have a fitted effect of over 35% in size. Note: potency is the fitted concentration of half-maximal effect. The following applies: series mostly up to 92.2 µM. Put shortly: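 HepG2 cells, attached overnight, were exposed to compound for 1 hr at 37C, then stained 30 min with a potentiometric dye. Ratio of red aggregate (590nm) to green monomer (535nm) fluorescence reports membrane potential; collapse shifts signal toward green.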
On the technique in general: Quantitative high-throughput screening tests each substance at several concentrations.
For `O=[N+]([O-])c1ccc(NCCO)c(OCCO)c1`, the Potency entry was “inactive”.
The same measure, in the same setting: for `ClC/C=C/CCl` the value was “inactive”; for `CCCCCCCN`, “inactive”; for `CC(C)(O)CCC(C)(C)O`, “inactive”.
Turning to `Nc1cccc(S(=O)(=O)O)c1`, the Potency result is “inactive”.
On to `Nc1cccc(N)c1`, for which the Potency is 21.1 µM (active).
Same read-out and setting: with `CSc1ccc(C=O)cc1` the entry was “inactive”; with `Cc1ccc([N+](=O)[O-])c(N)c1`, “inactive”.
Same read-out and setting: with `COc1ccc(N)c(OC)c1` the figure was 37.6 µM (active).
For `CCCCCCCCN`, the Potency entry is “inactive”.
For the molecule `C=CCCC`, the Potency result was “inactive”.
On the same count and under the same terms, for `C=CCCCCCC` the value was “inactive”; for `Cc1ccccc1C=O`, “inactive”; for `CCN(CC)c1cccc(O)c1`, “inactive”.
For the molecule `Fc1ccccc1`, the Potency entry is “inactive”.
Regarding `NC(=S)NNC(N)=S`, the Potency entry was “inactive”.
Regarding `CCNc1cc(O)ccc1C`, the Potency entry was “inactive”.
On the same count and under the same terms, for `Cc1ccc(C#N)cc1` the value was “inactive”.
`Nc1cccc2c(=O)[nH][nH]c(=O)c12`: the Potency result is “inactive”.
As to `Cc1c(N)cccc1[N+](=O)[O-]`, the Potency entry was “inactive”.
On the same count and under the same terms, for `O=C1OC(=O)c2c(Br)c(Br)c(Br)c(Br)c21` the value was “inactive”; for `O=Cc1cccc(Br)c1`, “inactive”.
Consider `O=Cc1ccc(CO)o1`, for which the Potency result was “inactive”.
With `C=CCn1c(=O)n(CC=C)c(=O)n(CC=C)c1=O`, the Potency result is “inactive”.
In the case of `CCCCCCCCCCCCC1CO1` (configuration not stated), the Potency entry is “inactive”.

System in a further experiment: not listed separately
Put plainly: qHTS assay for small molecule disruptors of the mitochondrial membrane potential - 5 hr assay (AID 651755). Note: nearly all actives have a fitted effect of over 40% in size. The following applies: JC-1-type ratio dye; series mostly up to 92.2 µM. A digest of the protocol: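 HepG2, 2,000 cells/well, overnight attach; cpd or DMSO 5 hr, 37C/5% CO2; Mito-MPS 30 min 37C; fluor 490/535 + 540/590 nm.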
Turning to `O=[N+]([O-])c1ccc(NCCO)c(OCCO)c1`, the Potency result was “inactive”.
For `ClC/C=C/CCl`, the Potency result was “inactive”.
As for `CCCCCCCN`, the Potency result was “inactive”.
In the case of `CC(C)(O)CCC(C)(C)O`, the Potency entry is “inactive”.
As for `C=Cc1ccccn1`, the Potency result is “inactive”.
Take `CSc1ccc(C=O)cc1`: the Potency entry is “inactive”.
For `Cc1ccc([N+](=O)[O-])c(N)c1`, the Potency result is “inactive”.
On to `C=CC(=O)NC(C)C`, for which the Potency entry was “inactive”.
Regarding `CCCCCCCCN`, the Potency entry was “inactive”.
Consider `C=CCCC`, for which the Potency entry is “inactive”.
As to `C=CCCCCCC`, the Potency entry was “inactive”.
As to `Cc1ccccc1C=O`, the Potency entry is “inactive”.
On to `CCN(CC)c1cccc(O)c1`, for which the Potency entry is “inactive”.
For `Fc1ccccc1`, the Potency result is “inactive”.
On to `CCNc1cc(O)ccc1C`, for which the Potency entry was “inactive”.
Take `Cc1ccc(C#N)cc1`: the Potency entry was “inactive”.
On to `c1ccc2n[nH]nc2c1`, for which the Potency entry was “inactive”.
On to `Nc1cccc2c(=O)[nH][nH]c(=O)c12`, for which the Potency result was “inactive”.
The same measure, in the same setting: for `Cc1c(N)cccc1[N+](=O)[O-]` the value was “inactive”.
Turning to `O=C1OC(=O)c2c(Br)c(Br)c(Br)c(Br)c21`, the Potency entry was “inactive”.
Take `O=Cc1cccc(Br)c1`: the Potency entry is “inactive”.
On the same count and under the same terms, for `O=Cc1ccc(CO)o1` the value was “inactive”; for `CCCCCCCCCCCCC1CO1` (configuration not stated), “inactive”.
Still for that read-out and setting: with `Cc1ccc(C(=O)O)cc1` the entry was “inactive”.

The target of the next experiment is Tumor necrosis factor (Homo sapiens) (UniProt P01375). Put plainly: qHTS assay to identify small molecules that stimulate Tumor Necrosis Factor-alpha (TNF-alpha) secretion (AID 651757; active = well fitted curve in the direction sought with a large enough effect in the signal ratio; the % refers to the signal ratio). The following applies: Human cells, HTRF 665/615 ratio; series mostly up to 92.2 µM. Put shortly:
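THP-1 cells (3000/well) exposed to compounds 17 hrs at 37 C. Secreted TNF-alpha detected by HTRF with cryptate- and XL665-labeled anti-TNF-alpha antibodies after 3 hr at room temperature.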
On to `O=[N+]([O-])c1ccc(NCCO)c(OCCO)c1`, for which the Potency result was “inactive”.
On to `ClC/C=C/CCl`, for which the Potency entry is “inactive”.
For the molecule `Cc1cscn1`, the Potency result is “inactive”.
As to `CCCCCCCN`, the Potency result is “inactive”.
The same measure, in the same setting: for `CC(C)(O)CCC(C)(C)O` the value was “inactive”.
Consider `Nc1cccc(S(=O)(=O)O)c1`, for which the Potency entry was “inactive”.
On to `O=Cc1c(Cl)cccc1Cl`, for which the Potency result is “inactive”.
With `Oc1c(Cl)ccc(Cl)c1Cl`, the Potency result was “inactive”.
Regarding `COC(=O)CCCC(=O)OC`, the Potency result is “inactive”.
As for `O=c1[nH][nH]c(=O)c2cc([N+](=O)[O-])ccc12`, the Potency entry is “inactive”.
As to `C=Cc1ccccn1`, the Potency result is “inactive”.
`Nc1ccc([N+](=O)[O-])c(N)c1`: the Potency entry was “inactive”.
Consider `Nc1cccc(N)c1`, for which the Potency result is “inactive”.
As for `C=CCCCC`, the Potency entry was “inactive”.
In the case of `C=CC(=O)NC(C)C`, the Potency result was “inactive”.
For the molecule `C/C(C=O)=C/c1ccccc1`, the Potency result is “inactive”.
For `CCCCCCCCN`, the Potency entry was “inactive”.
With `C=CCCC`, the Potency result was “inactive”.
Consider `C=CCCCCCC`, for which the Potency result is “inactive”.
Regarding `Cc1ccccc1C=O`, the Potency result was “inactive”.
As for `CC(=C/C=C/C(C)=C/C=C/C=C(C)/C=C/C=C(C)/C=C/C(=O)O)/C=C/C(=O)O`, the Potency entry is “inactive”.
On the same count and under the same terms, with `Fc1ccccc1` the entry was “inactive”; with `NC(=S)NNC(N)=S`, “inactive”.
For the molecule `Cc1ccc(C#N)cc1`, the Potency result is “inactive”.
Still for that read-out and setting: for `c1ccc2n[nH]nc2c1` the value was “inactive”; for `Cc1c(N)cccc1[N+](=O)[O-]`, “inactive”.
On the same count and under the same terms, with `O=C1OC(=O)c2c(Br)c(Br)c(Br)c(Br)c21` the entry was “inactive”.
Take `CCCCC/C=C/C=C/C=O`: the Potency entry was “inactive”.
On to `O=Cc1cccc(Br)c1`, for which the Potency result was “inactive”.
With `O=Cc1ccc(CO)o1`, the Potency entry is “inactive”.
For `C=CCn1c(=O)n(CC=C)c(=O)n(CC=C)c1=O`, the Potency result was “inactive”.
`CCCCCCCCCCCCC1CO1` (configuration not stated): the Potency result is “inactive”.
On to `Cc1ccc(C(=O)O)cc1`, for which the Potency entry was “inactive”.
